Only some compounds are listed: those with a hit (about 3.2% of all), similar ones and a draw of the others.
GALK inhibitor: qHTS Assay for Inhibitors of Human Galactokinase (GALK) | AID 1868, 2009 | Purified GALK, Kinase-Glo residual ATP luminescence | 270,000 compounds, 0.007% hits | P51570 | Potency, µM (highest dose often 57.5 µM), without a hit: top-dose activity change, negative = inhibition, hits mostly inhibitors; also: potency is read from the fitted curve at half-maximal effect; % is scaled to controls: 0 for no effect and ±100 for the full control effect
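Quantitative HTS: GALK 5 nM, ATP 35 uM, galactose 100 uM, 1 h room temperature, then luciferase-based ATP detection.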
PLK1 PBD block: qHTS for Inhibitors of PLK1-PDB (polo-like kinase 1 - polo-box domain): Primary Screen. Serine/threonine-protein kinase PLK1 (Homo sapiens), P53350. Plk1 PBD binding of FITC phosphopeptide, fluorescence polarization. Potency, µM, for the others: max response, negative = inhibition, hits mostly inhibitors. 360,000 compounds, 2.8% hits. AID 720504, 2013; also: potency is read from the fitted curve at half-maximal effect; series mostly up to about 57 µM; % is scaled to controls: 0 for no effect and ±100 for the full control effect; nearly all actives have a fitted effect of over 65% in size
USP2a block: qHTS Assay for Inhibitors of Ubiquitin-specific Protease USP2a Using CHOP2 as the Reporter. Ubiquitin carboxyl-terminal hydrolase 2 (Homo sapiens), O75604. USP2 core, Ub-CHOP2 coupled fluorogenic reporter, 485/531. Potency, µM (series often up to 38.3 µM), inactives show at the highest dose activity change, negative = inhibition, actives largely listed as inhibitors. 330,000 compounds, 0.01% hits;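 also: potency is read from the fitted curve at half-maximal effect; plate controls were DMSO wells for no effect and full inhibition by NEM control for full effect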
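USP2 core (10nM final) preincubated 30min RT with compound in 20mM Tris-HCl pH 8.0, 2mM CaCl2, 2mM beta-mercaptoethanol, 0.05% CHAPS; 25nM Ub-CHOP2 plus 25nM reporter substrate added, fluorescence (Ex485/Em531) read after 60min.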
VDR inh: Inhibitors of the vitamin D receptor (VDR): qHTS; Vitamin D3 receptor (Homo sapiens), P11473; VDR-SRC2-3 peptide fluorescence polarization, 2 h; Potency, µM, for inactives: max response, negative = inhibition, usual class: inhibitors; 400,000 compounds, 0.93% hits; AID 504847, 2011; also: potency is read from the fitted curve at half-maximal effect; % is scaled to controls: 0 for no effect and ±100 for the full control effect
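The screen uses fluorescence polarization to detect compounds that interfere with recruitment of the SRC2-3 coactivator peptide to VDR; plates are read after 2 h at room temperature.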
USP1 inh: Inhibitors of USP1/UAF1: Primary Screen; recombinant USP1/UAF1, Ub-Rhodamine cleavage fluorescence; AID 743255, 2014; Ubiquitin carboxyl-terminal hydrolase 1 (Homo sapiens), O94782; Potency, µM (highest dose often 57.1 µM), for inactives: at the top dose activity change, negative = inhibition, actives largely listed as inhibitors; 390,000 compounds, 0.23% hits; also: potency is read from the fitted curve at half-maximal effect; % is scaled to controls: 0 for no effect and ±100 for the full control effect; nearly all actives have a fitted effect of over 60% in size
Target sequence (O94782 whole entry, looked up): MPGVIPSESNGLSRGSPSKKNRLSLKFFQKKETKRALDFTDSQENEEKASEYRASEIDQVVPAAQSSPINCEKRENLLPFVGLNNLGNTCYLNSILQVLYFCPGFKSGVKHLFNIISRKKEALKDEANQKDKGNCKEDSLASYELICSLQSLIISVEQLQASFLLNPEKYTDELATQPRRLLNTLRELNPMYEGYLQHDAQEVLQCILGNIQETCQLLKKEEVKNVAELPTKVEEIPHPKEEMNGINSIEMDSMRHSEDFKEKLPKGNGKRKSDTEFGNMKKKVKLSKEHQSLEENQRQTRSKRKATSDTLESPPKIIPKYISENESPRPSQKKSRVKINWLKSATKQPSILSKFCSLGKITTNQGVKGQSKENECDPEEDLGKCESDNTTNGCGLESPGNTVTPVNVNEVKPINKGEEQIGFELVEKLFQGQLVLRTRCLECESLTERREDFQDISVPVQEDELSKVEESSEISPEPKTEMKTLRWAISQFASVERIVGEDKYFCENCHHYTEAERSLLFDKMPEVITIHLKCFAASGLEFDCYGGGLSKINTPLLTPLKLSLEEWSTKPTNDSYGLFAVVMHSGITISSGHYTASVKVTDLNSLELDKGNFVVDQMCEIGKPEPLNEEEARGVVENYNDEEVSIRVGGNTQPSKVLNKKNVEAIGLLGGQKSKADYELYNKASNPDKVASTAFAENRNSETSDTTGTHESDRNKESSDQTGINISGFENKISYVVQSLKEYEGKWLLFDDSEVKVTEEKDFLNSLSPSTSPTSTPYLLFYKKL
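USP1/UAF1 complex at 1 nM was preincubated with compound for 15 min at room temperature, then Ub-Rho substrate (150nM final) was added. Fluorescence (480/540 nm) was read kinetically, 6 reads every 60 seconds.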
FBPA coupling cs: qHTS Assay for Inhibitors of Fructose-1,6-bisphosphate Aldolase from Giardia Lamblia: Coupling assay counterscreen; 290,000 compounds, 0.67% hits; activity change, negative = inhibition, % at 58.2 µM, hits read low; coupling enzyme system counterscreen, AmpLite Red fluorescence; in the data active = activity change below about -30%; also: % is scaled to controls: 0 for no effect and ±100 for the full control effect
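Counterscreen lacking aldolase: glyceraldehyde-3-phosphate coupling-enzyme reagent preincubated 10 min at RT with compound (at 57.5 uM final), then substrate/coupling system with AmpLite Red added; fluorescence read at 525/598 nm after 20 min RT.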
USP1 UbRho: Inhibitors of USP1/UAF1: Hit Validation in Primary Assay; shares compounds with VDR inh; Ub-Rhodamine cleavage, fluorescence kinetic read; Potency, µM (series often up to 56.8 µM), for the others: top-dose activity change, negative = inhibition, actives largely listed as inhibitors; 50 compounds, 50% hits; AID 540327, 2011
VDR confirm: qHTS for Inhibitors of the vitamin D receptor (VDR): Hit Validation in Primary Screen | shares compounds with VDR inh | VDR-coactivator inhibition assay, qHTS confirmation | Potency, µM, actives largely listed as inhibitors | 840 compounds, 89% hits | AID 602199, 2012; also: potency is read from the fitted curve at half-maximal effect
VDR FP fluor: qHTS for Inhibitors of the vitamin D receptor (VDR): Hit Validation using a Fluorescein Assay | shares compounds with VDR inh | VDR-coactivator binding, fluorescein fluorescence polarization | Potency, µM (doses to about 57.1 µM), for the others: top-dose activity change, negative = inhibition, most hits filed as inhibitors | 840 compounds, 48% hits | AID 602200, 2012; also: potency is read from the fitted curve at half-maximal effect
VDR bla reporter: qHTS for Inhibitors of the vitamin D receptor (VDR): Hit Validation using a Beta-Lactamase Assay. AID 602202, 2012. 840 compounds, 23% hits. shares compounds with VDR inh. VDR beta-lactamase reporter cells, FRET ratio; cells co-treated with VDR agonist LG190178. Potency, µM (doses to about 46.1 µM), inactives show at the top dose activity change, negative = inhibition, most hits filed as inhibitors; also: potency is read from the fitted curve at half-maximal effect; % is scaled to controls: 0 for no effect and ±100 for the full control effect
VDR viability: qHTS for Inhibitors of the vitamin D receptor (VDR): Hit Validation using a Cytotoxicity Assay; shares compounds with VDR inh; cytotoxicity counter-screen, cell viability, qHTS; Potency, µM (top dose mostly 48.3 µM), for inactives: top-dose activity change, negative = cytotoxicity, actives largely listed as cytotoxic; 840 compounds, 18% hits; AID 602204, 2012;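 also: potency is read from the fitted curve at half-maximal effect; plate controls were DMSO for no effect and high-concentration cycloheximide for full effect; nearly all actives have a fitted effect of over 75% in size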
An asterisk follows results filed as active; ? = inconclusive; . = no result given. Unless noted, calls follow the shape of the dose curve; as a rule, active = well fitted curve in the direction sought with a large enough effect; inconclusive = small, poorly fitted or top-dose-only effect, or another doubt; inactive = no such curve, though single readings can be large; an effect the other way counts as inactive or inconclusive.

SMILES	GALK inhibitor	PLK1 PBD block	USP2a block	VDR inh	USP1 inh	FBPA coupling cs	VDR confirm	VDR FP fluor	VDR bla reporter	VDR viability	others
CS(=O)(=O)c1ncc(Cl)c(C(=O)Nc2ccc3ccccc3c2)n1	3.3%	9.47µM*	-0.6%	12.6µM*	-10.4%	-1.2	8.44*	?	16.4µM*	?
O=c1oc2ccccc2c(O)c1[C@H]1c2ccc(O)cc2Oc2c1c(=O)oc1ccccc21	.	?	1.8%	79.4µM*	-17.6%	0.2	29.9*	?	20.6µM*	-31.4%
CCOC(=O)COc1ccc(/C=C2\C(=O)NC(=S)N(c3ccc(OC)cc3)C2=O)cc1OC	0.5%	15µM*	3.5%	44.7µM*	-19.0%	4.9	23.8*	14.1µM*	21.5%	14.7%
CC(C)NC(C)C(=O)c1ccc2ccccc2c1 (centres undefined)	2.5%	3.5%	2.8%	-2.6%	-13.9%	-4.0	.	.	.	.
CCn1cc(C(=O)c2cccs2)c2ccccc21	0.9%	-1.3%	2.6%	17.4%	-17.1%	0.0	.	.	.	.
COCCNC(=S)N1Cc2ccccc2-n2nncc2C1	.	-13.5%	.	.	2.3%	.	.	.	.	.
CCCCn1c(NC(=O)c2ccc(Br)o2)c(C(=O)OCC)c2nc3ccccc3nc21	.	?	4.6%	?	25.1µM*	-43.8*	2.51*	1.41µM*	?	?
CCC12CN3CC(CC)(CN(C1)C3c1ccccn1)C2=O (centres undefined)	.	.	.	12.2%	?	.	.	.	.	.
N#CC1c2ccccc2-n2nncc2CN1Cc1cc(Cl)cc(Cl)c1 (centres undefined)	.	?	.	20µM*	-17.8%	.	3.36*	2.82µM*	10.3µM*	4.11µM*
Cc1ccc(OP2(=O)Nc3cc(C)c(C)cc3S2)cc1 (centres undefined)	.	1.68µM*	.	7.94µM*	-2.8%	.	6.7*	?	7.0%	-12.4%
NC1=C([N+](=O)[O-])C(c2ccc3c(c2)OCO3)c2c(c3ccccc3oc2=O)O1 (centres undefined)	1.0%	-23.7%	5.6%	-4.9%	-11.8%	6.9	.	.	.	.
CCCCP(=O)(O)CCC(=O)O	-1.9%	-5.1%	-0.7%	7.7%	-19.4%	-2.4	.	.	.	.
COC(=O)C[C@]1(C(=O)OC)CN(C#N)N(c2ccc(Cl)cc2)C12c1ccccc1-c1ccccc12	-4.4%	-10.4%	1.0%	20µM*	-5.4%	-0.1	?	6.31µM*	3.66µM*	2.91µM*
COC(=O)[C@@H]1[C@@H](C(=O)OC)C2(c3ccccc3-c3ccccc32)N(c2ccc(Cl)cc2)N1C#N	-1.5%	-18.0%	0.9%	?	-13.5%	-4.6	.	.	.	.
Nc1nc(Sc2ccc([N+](=O)[O-])c3nonc23)c2[nH]cnc2n1	.	1.5µM*	.	14.1µM*	-7.1%	.	3.36*	?	?	11.2µM*
COC(=O)C1=C(c2ccc(F)cc2OCc2ccccc2)C[C@@H]2CC[C@H]1N2C(=O)NCc1ccccc1OC	.	-5.2%	2.3%	-6.7%	?	.	.	.	.	.
CN1C2CCC1/C(=C/c1ccccn1)C(=O)/C2=C\c1ccccn1	2.0%	26.7µM*	0.6%	28.2µM*	-15.4%	3.6	2.67*	?	2.06µM*	20.6µM*
CCOc1ccc(/C=C2/C(=O)NC(=O)N(CCc3ccc(F)cc3)C2=O)cc1	-4.3%	2.67µM*	-0.7%	79.4µM*	-18.1%	6.0	?	17.8µM*	17.3%	?
CCC(C)C12CN3CCN(CC(C)(C3)C1O)C2 (centres undefined)	-1.9%	-1.9%	2.6%	5.0%	-16.2%	-0.1	.	.	.	.
CCN(CC)C(=O)N[C@H]1C=C2c3cccc4[nH]cc(c34)C[C@@H]2N(C)C1	.	.	.	-9.0%	.	-9.8	.	.	.	.	USP1 UbRho=-9.4%
O=c1[nH]c(=S)n(CCC2=CCCCC2)c(O)c1/C=N/N1CCOCC1	-2.7%	6.2%	0.8%	-10.8%	-15.5%	-1.7	.	.	.	.
CCN1C(=O)/C(=C\C(=O)c2cccs2)c2cc(Br)ccc21	-2.1%	5.32µM*	2.8%	35.5µM*	-8.7%	-0.6	6.7*	?	?	?
CCCCN(Cc1ccccc1)C1CCN(CCc2ccccc2)CC1	-0.5%	-25.6%	-1.0%	-11.4%	-24.2%	0.2	.	.	.	.
COC1C(O)C(C)O[C@@H](OC2CC[C@@]3(C)C4CC[C@]5(C)C(C6=CC(=O)OC6)CC[C@@]5(O)C4CC[C@@H]3C2)C1O (some centres undefined)	.	.	.	11.9%	.	3.8	.	.	.	.
Cc1ccc(N2C(=O)NC(=O)/C(=C\c3cnc(-c4ccccc4)nc3)C2=O)cc1	3.5%	8.44µM*	1.3%	22.4µM*	-12.8%	2.2	26.7*	?	11.0%	8.7%
COc1ccc([N+](=O)[O-])c(S(=O)(=O)c2ccc(Cl)cc2)n1	-2.3%	2.99µM*	9.9%	31.6µM*	?	-0.6	2.99*	?	7.31µM*	?
